# Laboratory results from PubChem BioAssay AID720541 (National Center for Advancing Translational Sciences (NCATS), 2013).
# The whole screen tested about 1,300 compounds, of which about 420 (32%) were called active. Another 32% or so got no clear call; they are omitted. Calls come from the whole dose curve; as a rule, active = well fitted inhibition curve with a large enough effect; inconclusive = small, poorly fitted or top-dose-only effect; inactive = no such curve, though single readings can be large or run the other way. The list shows a part of the results.
# Target: C-terminal-binding protein 1 (Homo sapiens) (UniProt Q13363)
# Experiment: qHTS for Inhibitors of the Phosphatase Activity of Eya2: Carboxyl-terminal binding protein (CtBP) Counterscreen for Cherry-picked Compounds; note: nearly all actives have a fitted effect of over 65% in size
# Settings: purified protein-protein binding, AlphaScreen, 3 h; series mostly up to 46.1 µM; activity change, negative = inhibition: at the top concentration
# Method in brief: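 Cherry-picked compounds (final 2.5 nM–46 uM) were incubated 2 h at RT with 25 nM CtBP-6xHIS and 25 nM GST-E1A. Alpha beads (20 ug/mL) were then added for 1 h, light-protected; DMSO and E1A peptide inhibitor wells set the normalization.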
# % is set by controls: 0 for no effect and ±100 for the full control effect; potency is the fitted concentration of half-maximal effect.
SMILES,"activity change, negative = inhibition",Potency
CCOC(=O)c1c(C)oc2c1c(C=NCc1ccccn1)c(O)c1ccccc12,–,15.1 µM (active)
Cc1nc(S/C(=C\c2ccc(-c3ccc(C(=O)O)c(Cl)c3)o2)C(=O)O)n[nH]1,–,13.5 µM (active)
Cc1onc(-c2ccccc2Cl)c1C(=O)N(Cc1ccc(N(C)C)cc1)C(C)C,-12.2% (inactive),–
COc1cc2c(cc1OC)-c1cc(Nc3ccccc3)nc(=O)n1CC2,–,6.75 µM (active)
Cc1cc(O)c(-c2cc(O)c(C)cc2O)cc1O,-27.2% (inactive),–
Cc1cn2c(nc(=O)c3cccnc32)s1,–,12 µM (active)
Clc1cccc(-c2ccc(CNCc3ccccn3)o2)c1,–,16.9 µM (active)
CCOc1ccc2[nH]c3nc(SCC(=O)NC4CCCC4)nnc3c2c1,23.6% (inactive),–
C[N+](C)(CCCCCI)c1ccc(/C=C/c2nc3ccccc3s2)cc1,–,12 µM (active)
O=C(CSc1ccc(-c2ccccn2)nn1)Nc1cccc(F)c1,-77.5% (inactive),–
O=C(/C=C/c1ccccc1)Oc1ccc(C(=S)N2CCOCC2)cc1,–,0.239 µM (active)
CS(=O)(=O)n1nc(OC(=O)c2cccs2)cc1N,-10.9% (inactive),–
CCOc1ccc(S(=O)(=O)Nc2cc(SCC(=O)O)c(O)c3ccccc23)cc1,–,21.3 µM (active)
COc1cc(C(=O)Nc2cccc(NC(=O)c3cccs3)c2)cc(OC)c1OC,-26.5% (inactive),–
COc1cc(C(=S)N2CCOCC2)ccc1OC(=O)c1ccc([N+](=O)[O-])cc1[N+](=O)[O-],–,10.7 µM (active)
Cc1ccc(S(=O)(=O)NN2C(=O)/C(=C/c3cccc(F)c3)SC2=S)cc1,-16.6% (inactive),–
O=C(NCc1ccc2c3c(cccc13)C(=O)N2)c1cccs1,-16.3% (inactive),–
O=C(/C=C/c1cccc([N+](=O)[O-])c1)Nc1cccc(NC(=O)c2cccs2)c1,-26.4% (inactive),–
O=C(NCc1ccco1)C1CC2CCC1C2 (stereo unspecified),7.12% (inactive),–
COc1cc2c(cc1N)-c1ccc(N)cc1C2=O,–,16.9 µM (active)
CC(C)Cc1nc2oc3c(=O)[nH]cnc3c2c2c1CCC2,–,15.1 µM (active)
O=C(NCCCNC1CCCCC1)c1ccc(/C=N/O)nc1,–,13.5 µM (active)
CCNC(=O)/C(C#N)=C/c1c(N2CCN(c3ccccc3)CC2)nc2c(C)cccn2c1=O,–,12 µM (active)
COc1ccc(/C=C(/C#N)C(=O)Nc2ccc(O)cc2)cc1C(=O)O,–,6.75 µM (active)
CCc1nnc(NS(=O)(=O)c2ccc(NCc3cc(Cl)cc(Cl)c3O)cc2)s1,–,4.26 µM (active)
CC(C)C(=O)NC(c1ccc(Cl)cc1Cl)c1ccc2cccnc2c1O (stereo unspecified),–,5.36 µM (active)

SMILES,"activity change, negative = inhibition",Potency
CCc1ccc(NC(=O)COC(=O)c2ccccc2OCC(=O)N(C)C)cc1,8.66% (inactive),–
CCOc1cc(/C=C2\C(=N)N3N=C(CC)SC3=NC2=O)ccc1OCCOc1ccc(NC(C)=O)cc1,–,3.79 µM (active)
S=C(Nc1ccc2c(c1)OCCO2)Nc1ccc2c(c1)OCO2,-13.5% (inactive),–
CCCc1nc(N2CCN(C)CC2)c2sc(=S)n(-c3ccccc3)c2n1,-5.86% (inactive),–
O=c1c2ccccc2nnn1CSc1nnc(C2COc3ccccc3O2)n1-c1ccccc1 (stereo unspecified),-10.6% (inactive),–
Oc1[nH]c2ccccc2c1N=Nc1nc2ccccc2s1,-4.03% (inactive),–
CCC(=O)NC(c1cccs1)c1cc(Cl)c2cccnc2c1O (stereo unspecified),–,1.69 µM (active)
CCc1nnc2c(N(C)C)nc3ccccc3n12,–,12 µM (active)
CC(=O)c1cccc(-c2cnc3c(NC=O)cc(-c4ccc(N(C)C)cc4)cn23)c1,-31.8% (inactive),–
N[C@@H](Cc1cnc[nH]1)C(=O)Nc1ccc2ccccc2c1,–,19 µM (active)
CN(C)Cc1ccccc1Sc1cccc2ccccc12,-22.5% (inactive),–
O=C(Oc1ccc(C(=S)N2CCCCC2)cc1)c1ccccc1F,-20.3% (inactive),–
Cc1nn(C)c(Cl)c1CN1CCCC(CO)(Cc2cccc(Cl)c2)C1 (stereo unspecified),2.96% (inactive),–
S=C(NC1CC1)NC1CCCc2ccccc21 (stereo unspecified),0.976% (inactive),–
O=C1N=c2ccccc2=C1c1sc(Nc2cccc(O)c2)nc1O,-25.1% (inactive),–
O=C(NC1=C(Nc2ccc(F)cc2)C(=O)c2ccccc2C1=O)c1ccc(Cl)cc1,-23.9% (inactive),–
COc1ccc(S(=O)(=O)N2CCN(C(=O)c3cc4c(s3)CCC4)CC2)cc1,-5.73% (inactive),–
NC(=O)c1c(NC(=O)c2cnccn2)sc2c1CCCC2,–,0.301 µM (active)
Cc1cc(Nc2ccccc2C(=O)O)n(-c2cccc(Cl)c2)n1,–,7.57 µM (active)
FC(F)(F)c1ccc(CN2C[C@@H]3C(c4ccc(Cl)nc4)C4(c5cccnc5)CC3(C4)[C@H]2c2ccccc2)cc1 (stereo partly specified),-13.9% (inactive),–
Cn1c(=O)c2c(ncn2CC(=O)Nc2cccc(S(=O)(=O)Nc3ccccc3F)c2)n(C)c1=O,–,8.49 µM (active)
Cc1ccc(C(=O)Oc2ccc(C(=O)COC(=O)c3cnccn3)cc2)cc1,-16.4% (inactive),–
CCCCc1cc(=O)oc2cc(OCC(=O)N3CCC(C(=O)O)(c4ccccc4)CC3)ccc12,-36.1% (inactive),–
O=C1/C(=C/c2ccco2)SC(=S)N1c1cccnc1,–,15.1 µM (active)
CC(=O)Nc1ccc(S(=O)(=O)NC2=C(N3CCN(Cc4ccccc4)CC3)C(=O)c3ccccc3C2=O)cc1,–,16.9 µM (active)
COc1ccc(NC(=O)c2ccc(CN3CCc4ccccc4C3)cc2)c(OC)c1,-22.2% (inactive),–

SMILES,"activity change, negative = inhibition",Potency
C[n+]1ccc(/C=C/c2cc[n+](C)c3ccccc23)c2ccccc21,–,15.1 µM (active)
COc1ccc(S(=O)(=O)c2c(O)c3ccc(C(=O)Nc4cccc(F)c4)cc3[nH]c2=O)cc1,–,0.536 µM (active)
NC(=O)C1CCN(c2oc(-c3cccs3)nc2S(=O)(=O)c2ccc(Br)cc2)CC1,-14.9% (inactive),–
Cc1cc(C)c(OCCCCN(C)Cc2ccccc2)c(C)c1,58.5% (inactive),–
COc1ccccc1CNC(=O)c1ccc2c(=O)n(CCCN3CCCC3=O)c(=S)[nH]c2c1,-29.5% (inactive),–
CC(=O)Nc1ccc2nc(C3CC3)n(Cc3ccc(Cl)cc3)c(=O)c2c1,-17.5% (inactive),–
Cc1oc(-c2ccc(-c3ccccc3)cc2)nc1CN(C)C1CCOC1 (stereo unspecified),-27.8% (inactive),–
Nc1nc2c(c(=O)[nH]1)C(c1ccccc1)C1=C(N2)c2ccccc2C1=O (stereo unspecified),–,1.69 µM (active)
CN(C)c1ccc(-c2ccnc3c2CC(C)(C(=O)NCCC(F)(F)F)O3)cc1 (stereo unspecified),-19.4% (inactive),–
Cc1ccc(Nc2c(-c3ccccn3)nc3ccc(C)cn23)cc1,–,4.26 µM (active)
CC1(C)CC(=O)C(C2C3=C(CC(C)(C)CC3=O)Oc3c(Br)cc(Br)cc32)=C(O)C1 (stereo unspecified),–,4.78 µM (active)
CN(C)c1ccc(/C=C2\C=Cc3ccccc32)cc1N,–,13.5 µM (active)
COc1ccc(CC(=O)Nc2cccc(Cl)c2C)cc1S(=O)(=O)N1CCOCC1,-0.0315% (inactive),–
Cc1cccc2cn[nH]c12,3.72% (inactive),–
Cn1nnnc1SCC(=O)Nc1ccc2c(c1)OCO2,7.08% (inactive),–
O=C(Nc1cc(S(=O)(=O)N2CCOCC2)ccc1Cl)c1cc(=O)c2ccccc2o1,-23.2% (inactive),–
CCn1cc(C(=O)OCC(=O)c2cc(C)n(-c3ccccc3F)c2C)c(=O)c2ccc(C)nc21,–,16.9 µM (active)
CCc1ccc(-c2csc(NC(=O)C3CC(=O)N(c4ccc5c(c4)OCCO5)C3)n2)cc1 (stereo unspecified),-6.9% (inactive),–
N#Cc1ccc(C(=O)N2CCC3CC2c2cc(-c4ccccc4)ccc23)cc1 (stereo unspecified),-9.92% (inactive),–
O=C(Cc1ccccc1F)Nc1cccc(S(=O)(=O)N2CCCCC2)c1,2.9% (inactive),–
COc1cccc(-c2nnc(SCC(=O)Nc3cc(C)on3)o2)c1,–,12 µM (active)
CCn1ccnc1CNCc1cn(-c2cc(C)ccc2C)nc1-c1ccccc1,–,8.49 µM (active)
COc1ccc(Nc2nc(C(C)(C)C)nc3c2nnn3Cc2ccccc2Cl)cc1OC,-19% (inactive),–
Nc1c(N=Nc2ccc([N+](=O)[O-])cc2)c(S(=O)(=O)O)cc2cc(S(=O)(=O)O)c(/C=C/c3ccccc3)c(O)c12,–,7.57 µM (active)
CCc1cnc2ccccc2c1/C=C/c1ccc(N(C)C)cc1,–,10.7 µM (active)
COc1ccc2oc(C(=O)Nc3cccc(S(=O)(=O)N4CCOCC4)c3)c(C)c2c1,2.02% (inactive),–

SMILES,"activity change, negative = inhibition",Potency
O=C(O)c1ccc(-c2ccc(/C=c3/sc4nc5ccccc5n4c3=O)o2)cc1Cl,–,4.26 µM (active)
O=C(CC1(O)C(=O)Nc2ccccc21)c1ccccc1 (stereo unspecified),12.8% (inactive),–
N#Cc1c(N)n(-c2ccc(C(=O)O)cc2)c2nc3ccccc3nc12,–,12 µM (active)
O=C(Nc1ccon1)c1ccc(N2CCCCC2)c([N+](=O)[O-])c1,-18% (inactive),–
CCCc1cc(=O)[nH]c(SCC(=O)Nc2ccc(C)cc2)n1,2.2% (inactive),–
NC(=O)c1ccc(NC(=O)COC(=O)/C=C/c2ccc(Br)o2)cc1,3.02% (inactive),–
Cc1ccc(O)c(C(=O)c2cnc3c(c2)c(-c2ccc(F)cc2)c(C#N)c(=O)n3C)c1,50.2% (inactive),–
Cc1cc(/C=C2\C(=N)N3N=C(CC(=O)N4CCOCC4)SC3=NC2=O)c(C)n1Cc1ccccc1,-9.67% (inactive),–
O=c1cc(-c2ccccc2Cl)oc2c(NS(=O)(=O)c3ccccc3OC(F)(F)F)ccc(O)c12,-22.3% (inactive),–
O=c1nc(-c2ccccc2)c2cc(Cl)ccc2[nH]1,–,13.5 µM (active)
Nc1ccc2c(c1)C(=O)c1cc(N)c(Cl)cc1-2,-15.7% (inactive),–
CCOC(=O)Cc1nnc(NC(=O)C(CC)Sc2nnc3c4ccccc4n(C)c3n2)s1 (stereo unspecified),–,13.5 µM (active)
CN(C)c1ccc(N=Nc2ccnc3ccccc23)cc1,–,2.13 µM (active)
COc1ccc(CCNc2nc(-c3ccccn3)cs2)cc1OC,–,7.57 µM (active)
O=C(Nc1nc2c(F)cc(F)cc2s1)c1ccc([N+](=O)[O-])o1,-19.4% (inactive),–
CCc1nc2ccc(C(=O)NCCOc3ccc(OC)cc3)cn2c1N(CCC(C)C)CCN(C)C,-15% (inactive),–
Nc1ccc(N2CCCCC2)c2nonc12,–,6.75 µM (active)
CCC(C)Nc1ccc(NC(C)CC)cc1 (stereo unspecified),–,0.0849 µM (active)
CCOC(=O)c1cnc2c(C#N)cnn2c1N,–,10.7 µM (active)
CC(=O)Oc1cccc(C(=O)Nc2cccc(C(=O)Nc3ccccc3C(=O)O)c2)c1,–,8.49 µM (active)
COC1=C(Nc2ccc(OC)cc2)C(=O)c2ccccc2C1=O,–,6.75 µM (active)
O=[N+]([O-])c1ccc(/C=C2\C=Cc3ccccc32)cc1,–,7.57 µM (active)
NC(=O)c1c(NC(=O)c2ccc(N3C(=O)CCC3=O)cc2)sc2c1CCCC2,–,0.478 µM (active)
